# Data from PubChem BioAssay (NCATS).
# Unmarked numbers belong to inactive results. Records with an inconclusive call do not appear. Entries that show only a call come without a potency. The source made the active and inactive calls. Calls come from the whole dose curve; as a rule, active = well fitted curve in the direction sought with a large enough effect; inconclusive = small, poorly fitted or top-dose-only effect, or another doubt; inactive = no such curve, though single readings can be large; an effect the other way counts as inactive or inconclusive. Where a SMILES comes first, the peptide text is derived from it. The star is where a group is joined. Cbz = O=C(OCc1ccccc1)*; CH2F = FC*
# Key:
# [1] = molecular target: Glutathione peroxidase 1 (Homo sapiens) (UniProt P07203); experiment: Primary qHTS Assay for Inhibitors of Recombinant Selenoprotein Glutathione Peroxidase 1 (GPX1) (AID 1845191); note: nearly all actives have a fitted effect of over 65% in size
# Glutathione peroxidase 1 (Homo sapiens), sequence (P07203 whole entry, looked up): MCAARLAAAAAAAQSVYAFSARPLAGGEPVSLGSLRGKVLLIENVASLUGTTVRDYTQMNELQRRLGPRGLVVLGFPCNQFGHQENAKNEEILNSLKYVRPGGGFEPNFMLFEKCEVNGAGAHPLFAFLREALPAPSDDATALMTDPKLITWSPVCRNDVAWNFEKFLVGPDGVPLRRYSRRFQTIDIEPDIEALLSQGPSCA
# Outline: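 Recombinant GPX1 (10 nM final) was preincubated with compound for 30 min at room temperature, then reacted with 1 mM GSH, 0.5 mM CHP, 0.5 mM NADPH and 100 nM glutathione reductase; NADPH fluorescence (340/450 nm) was read at 0 and 15 min.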
# [2] = molecular target: Phospholipid hydroperoxide glutathione peroxidase GPX4 (Homo sapiens) (UniProt P36969); experiment: Primary qHTS Assay for Inhibitors of Recombinant Selenoprotein Glutathione Peroxidase 4 (GPX4) (AID 1845192); note: nearly all actives have a fitted effect of over 65% in size; for activity change, negative = inhibition: series mostly up to about 50 µM
# Phospholipid hydroperoxide glutathione peroxidase GPX4 (Homo sapiens), sequence (P36969 whole entry, looked up): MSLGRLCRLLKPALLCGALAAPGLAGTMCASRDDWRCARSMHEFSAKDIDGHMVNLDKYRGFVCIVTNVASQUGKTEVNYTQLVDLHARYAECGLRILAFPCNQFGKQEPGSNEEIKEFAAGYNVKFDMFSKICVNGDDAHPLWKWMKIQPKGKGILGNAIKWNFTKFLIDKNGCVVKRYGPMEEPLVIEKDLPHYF
# Outline: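 GR-coupled readout: 100 nM GR, 1 mM GSH, 0.5 mM NADPH; NADPH fluorescence (ex 340/em 450 nm) read at t=0 and after 15 min RT. GPX4 200 nM, preincubated 30 min with compound; substrate 0.5 mM CHP.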
# [3] = molecular target: Luciferin 4-monooxygenase (Photinus pyralis) (UniProt P08659); experiment: Primary firefly luciferase (FLuc) qHTS assay for identification of artifact compounds. (AID 1845220); note: nearly all actives have a fitted effect of over 60% in size; for activity change, negative = inhibition: series mostly up to about 54 µM
# Outline: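 Reaction readout was CCD-imaged luminescence, taken 5 min after adding 10 nM purified firefly enzyme to compound-treated wells holding 10 uM luciferin and ATP in pH 7.6 buffer.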
# [4] = Primary fluorescence-based thiol-reactive (MSTI) qHTS assay for identification of artifact compounds. (AID 1845221); note: nearly all actives have a fitted effect of over 65% in size; note: potency is the fitted concentration of half-maximal effect;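 for activity change, negative = thiol reactive: series mostly up to about 54 µM; thiol-reactive compounds lower the probe fluorescence signal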
# Outline: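 Reactivity toward the thiol probe MSTI (4 uM) is scored by fluorescence at Ex/Em 525/598 nm after 1 h at room temperature. Acetyl-MSTI and MSTI define the activity scale.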
# [5] = tested on: Nanoluciferase (engineered Oplophorus gracilirostris luciferase); experiment: Primary Nanoluciferase (NLuc) qHTS assay for identification of artifact compounds. (AID 1845222);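 note: NLuc secreted into diluted conditioned medium of S16 cells; series mostly up to about 54 µM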
# Outline: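 Concentration-response data were obtained by luminescence after 5 min with Nano-Glo substrate at 1:100. The enzyme was diluted S16 NLuc-expressing cell medium, preincubated with compound for 15 min at RT. Curves were fitted with a 4-parameter Hill model.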
# [6] = Primary redox qHTS assay for identification of artifact compounds. (AID 1845223); note: potency is the fitted concentration of half-maximal effect
# Outline: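 Amplex Red (25 uM) and HRP (250 mU/mL) in HBSS, with compounds for 15 min, then 250 uM DTT for 30 min, room temperature, dark. Fluorescence 525/598 nm read; normalized to DMSO and 10 uM DA3003; Hill fit.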
smiles,measurement,setting,value
CCCc1[nH]nc2c1C(c1cc(Cl)cc(Cl)c1O)C(C#N)=C(N)O2 (stereo unspecified),Potency,[1],inactive
same,Potency,[2],inactive
same,Potency,[3],inactive
same,Potency,[4],inactive
same,Potency,[5],inactive
same,Potency,[6],11.9 µM (active)
CC[C@H](C)[C@H](NC(=O)[C@H](Cc1ccc(O)cc1)NC(=O)[C@@H](N)C(C)C)C(=O)N[C@@H](Cc1cnc[nH]1)C(=O)N1CCC[C@H]1C(=O)N[C@@H](Cc1ccccc1)C(=O)O,outcome,[1],inactive [at 4.49 µM]
same,"activity change, negative = inhibition",[2],4.63% [at 4.52 µM]
same,outcome,[3],inactive [at 6.45 µM]
same,"activity change, negative = thiol reactive",[4],19.3% [at 6.41 µM]
same,"activity, negative = inhibition",[5],2.76% [at 6.45 µM]
same,redox activity (% of DA3003),[6],-2.99% [at 6.41 µM]
CC(=O)NC(C(=O)OC1CCC(C)(C)C2CC=C3C(=O)OCC3C12C)C(C)C (stereo unspecified),Potency,[1],inactive
same,Potency,[2],inactive
same,Potency,[3],inactive
same,Potency,[4],inactive
same,Potency,[5],inactive
same,Potency,[6],inactive
C[C@@H]1CC2OC(=O)C3=C2C(CCC3O)[C@@]12C[C@@H](c1ccoc1)OC2=O (stereo partly specified),Potency,[1],inactive
same,Potency,[2],inactive
same,Potency,[3],inactive
same,Potency,[4],inactive
same,Potency,[5],inactive
same,Potency,[6],inactive
COC(=O)CC[C@H](NC(=O)[C@H](CC(C)C)NC(=O)OCc1ccccc1)C(=O)N[C@@H](Cc1cnc[nH]1)C(=O)N[C@@H](CC(=O)OC)C(=O)CF (Cbz-LE(OMe)HD(OMe)-CH2F),Potency,[1],inactive
same,Potency,[2],inactive
same,"activity change, negative = inhibition",[3],1.89% [at 11.6 µM]
same,"activity change, negative = thiol reactive",[4],12.6% [at 11.5 µM]
same,"activity, negative = inhibition",[5],2.59% [at 11.6 µM]
same,redox activity (% of DA3003),[6],-3.22% [at 11.5 µM]
CC1(C)CC[C@]2(C(=O)O[C@@H]3O[C@H](CO)[C@@H](O)[C@H](O)[C@H]3O)CC[C@]3(C)C(=CCC4[C@@]5(C)CC[C@H](O[C@@H]6O[C@H](C(=O)O)[C@@H](O[C@@H]7O[C@H](CO)[C@@H](O)[C@H](O)[C@H]7O)[C@H](O)[C@H]6O[C@@H]6O[C@H](CO)[C@@H](O)[C@H](O)[C@H]6O)C(C)(C)C5CC[C@]43C)C2C1 (stereo partly specified),Potency,[1],inactive
same,Potency,[2],inactive
same,outcome,[3],inactive [at 11.6 µM]
same,"activity change, negative = thiol reactive",[4],240% [at 11.5 µM]
same,"activity, negative = inhibition",[5],0% [at 11.6 µM]
same,redox activity (% of DA3003),[6],12.6% [at 11.5 µM]
C[C@@H]1C[C@@H](O)[C@@]23CO[C@]2(CO)C[C@@H](O)CC3[C@@]12CC(c1ccoc1)OC2=O (stereo partly specified),Potency,[1],inactive
same,Potency,[2],inactive
same,Potency,[3],inactive
same,Potency,[4],6.56 µM (active)
same,Potency,[5],inactive
same,Potency,[6],inactive
C/C(=C\CCC(C)C1CC(O)C2(C)C3CCC4C(C)(C)C(OC5OCC(O)C(O)C5O)CCC45CC35CC(O)C12C)C(=O)O (stereo unspecified),Potency,[1],inactive
same,Potency,[2],inactive
same,Potency,[3],inactive
same,Potency,[4],inactive
same,Potency,[5],inactive
same,Potency,[6],inactive
Cc1occc(=O)c1O[C@@H]1O[C@H](CO)[C@@H](O)[C@H](O)[C@H]1O,Potency,[1],inactive
same,Potency,[2],inactive
same,Potency,[3],inactive
same,Potency,[4],inactive
same,Potency,[5],inactive
same,Potency,[6],inactive
CC1=C2CC(=O)C(C)CC/C=C(\C)CC2OC1=O (stereo unspecified),Potency,[1],inactive
same,Potency,[2],inactive
same,Potency,[3],inactive
same,Potency,[4],inactive
same,Potency,[5],inactive
same,Potency,[6],inactive
CC1(C)CC[C@]2(C(=O)OC3OC(CO)C(O)C(O)C3O)CC[C@]3(C)C(=CCC4[C@@]5(C)C[C@@H](O)[C@H](OC6OC(C(=O)O)C(O)C(O)C6O)C(C)(C)C5CC[C@]43C)[C@@H]2C1 (stereo partly specified),Potency,[1],inactive
same,Potency,[2],inactive
same,"activity change, negative = inhibition",[3],-3.02% [at 11.6 µM]
same,"activity change, negative = thiol reactive",[4],309% [at 11.5 µM]
same,"activity, negative = inhibition",[5],1.92% [at 11.6 µM]
same,redox activity (% of DA3003),[6],1.95% [at 11.5 µM]
COc1c(C)c(OCC=C(C)C)cc2c1COC2=O,Potency,[1],inactive
same,Potency,[2],inactive
same,Potency,[3],inactive
same,Potency,[4],inactive
same,Potency,[5],inactive
same,Potency,[6],inactive
CC1=CC[C@@]2(C)CC[C@@](O)(C(C)C)[C@@H]2[C@@H](O)C1,Potency,[1],inactive
same,Potency,[2],inactive
same,Potency,[3],inactive
same,Potency,[4],inactive
same,Potency,[5],inactive
same,Potency,[6],inactive
COc1ccc(/C=C/C(=O)O[C@@H]2[C@@H](OC(C)=O)[C@@H](OC(C)=O)[C@H](O[C@H]3[C@@H]4C=CO[C@@H](O[C@@H]5O[C@H](CO)[C@@H](O)[C@H](O)[C@H]5O)[C@@H]4[C@@]4(CO)O[C@@H]34)O[C@H]2C)cc1,Potency,[1],inactive
same,Potency,[2],inactive
same,Potency,[3],inactive
same,Potency,[4],inactive
same,Potency,[5],inactive
same,Potency,[6],inactive
C/C=C/C=C/C=C/C(=O)OC1C=C2C(O)OC(=O)[C@]2(O)[C@@]2(C)CCCC(C)(C)[C@H]12 (stereo partly specified),Potency,[1],inactive
same,Potency,[2],inactive
same,Potency,[3],inactive
same,Potency,[4],inactive
same,Potency,[5],inactive
same,Potency,[6],inactive
CCC(CC)CC1(C(=O)Nc2ccccc2SC(=O)C(C)C)CCCCC1,Potency,[1],inactive
same,Potency,[2],inactive
same,Potency,[3],inactive
same,Potency,[4],inactive
same,Potency,[5],inactive
same,Potency,[6],inactive
FC(F)(F)Oc1ccc(-c2ccc3nnc(C(F)(F)F)n3c2)cc1,Potency,[1],inactive
same,Potency,[2],inactive
same,Potency,[3],inactive
same,Potency,[4],inactive
same,Potency,[5],inactive
same,Potency,[6],inactive
NC[C@H]1CCC[C@@H](CNC(=O)[C@@H](Cc2c[nH]c3ccccc23)NC(=O)N2CCC3(C=Cc4ccccc43)CC2)C1,Potency,[1],inactive
same,Potency,[2],inactive
same,Potency,[3],inactive
same,Potency,[4],inactive
same,Potency,[5],inactive
same,Potency,[6],inactive
CC(C)c1ccc2c(c1)C(O)CC1C(C)(C(=O)O)CCCC21C (stereo unspecified),Potency,[1],inactive
same,Potency,[2],inactive
same,Potency,[3],inactive
same,Potency,[4],inactive
same,Potency,[5],inactive
same,Potency,[6],inactive
COC(=O)C[C@@H]1C(C(=O)O)=CO[C@@H](O[C@@H]2O[C@H](CO)[C@@H](O)[C@H](O)[C@H]2O)/C1=C\COC(=O)/C=C/c1ccc(O)c(OC)c1,Potency,[1],inactive
same,Potency,[2],inactive
same,Potency,[3],inactive
same,Potency,[4],inactive
same,Potency,[5],inactive
same,Potency,[6],inactive
CCCC(=O)Nc1cccc(NC(=O)c2ccccc2Br)c1,Potency,[1],inactive
same,Potency,[2],inactive
same,Potency,[3],inactive
same,Potency,[4],inactive
same,Potency,[5],inactive
same,Potency,[6],inactive
